The record followed here is PubChem BioAssay (NCATS).

The subject of assay [1] is Zika virus NS2B-NS3 protease. The experiment in a line: Primary screen GU AMC qHTS for Zika virus inhibitors (AID 1347154). Note: nearly all actives have a fitted effect of over 70% in size. A digest of the protocol: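 Unlinked Zika NS2B hydrophilic domain–NS3 protease complex at 25 nM in 10 mM Tris-HCl pH 8.0, 0.01% Tween 20, with an AMC peptide substrate. Fluorescence change (340/450 nm) over 15 min at room temperature, normalized to controls, fitted to 4-parameter Hill.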
On the technique in general: Quantitative high-throughput screening tests each substance at several concentrations.

For assay [2], the system named is Zika virus NS2B-NS3 protease (linked construct). Put plainly: Primary screen NINDS Rhodamine qHTS for Zika virus inhibitors (AID 1347160). Note: nearly all actives have a fitted effect of over 55% in size. A digest of the protocol: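 Percent inhibition, normalized to uninhibited and enzyme-free controls, is fitted to a 4-parameter Hill equation. Fluorescence change comes from a 15-min cleavage of 1.5 microM bis-peptide Rhodamine110 substrate by 25 nM linked NS2B-NS3 at room temperature.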

The target of the next assay is Furin (Homo sapiens) (UniProt P09958). The experiment in a line: Furin counterscreen qHTS for Zika virus inhibitors (AID 1347149).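 Note: purified recombinant full-length human furin enzyme at 5 nM; fluorescence gain from furin cutting a BOC-RVRR-AMC peptide substrate over 15 min; top concentration of the series differs between compounds; nearly all actives have a fitted effect of over 70% in size.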 A digest of the protocol: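 Fluorogenic cleavage of BOC-RVRR-AMC (2 microM final, Km ~15 µM) was monitored (ex 340, em 450 nm) at 37C after 15 min RT preincubation of 5 nM furin with compounds in HEPES pH 7.0 buffer with CaCl2 and Triton X-100. Percent inhibition was fitted to a 4-parameter Hill curve.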
For orientation: A counterscreen serves to expose hits that act by an unwanted route or on another target.

The nature of assay [3]: Confirmatory screen NINDS Rhodamine qHTS for Zika virus inhibitors (AID 1347161).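 Note: purified Zika NS2B-NS3 protease with linked NS2B cofactor domain and Rhodamine110 peptide substrate; series mostly up to about 110 µM; nearly all actives have a fitted effect of over 60% in size.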 Summed up: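 Aprotinin served as in-plate control. Conditions: 25 nM linked NS2B-NS3, pH 8.0 Tris buffer, titrated compounds, 15 min preincubation and 15 min reaction with 1.5 microM Rhod110 substrate at room temperature.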
Assay [4] can be described thus: qHTS of pediatric cancer cell lines to identify multiple opportunities for drug repurposing: Primary screen for NB1643 cells (AID 1347099). Note: nearly all actives have a fitted effect of over 50% in size. A digest of the protocol: (§1)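 Cells plated at 500-1,000/well in growth medium, compounds added after 5 h. MIPE tested at 11 points (from 0.78 nM), NPC at 8 points (from 0.59 nM). CellTiter-Glo luminescence after 48 h; concentration-response curves from primary screen.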

Assay [5] in a line: qHTS of pediatric cancer cell lines to identify multiple opportunities for drug repurposing: Primary screen for LAN-5 cells (AID 1347100). A digest of the protocol: (§2)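 Viability after 48 h compound treatment at 37C, 500-1,000 cells/well, read as ATP luminescence with CellTiter-Glo. Primary screens used 11-point (MIPE, 0.78 nM-46 µM) or 8-point (NPC, 0.59 nM-46 µM) final concentrations; follow-up screens used 11-point dilutions.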

Assay [6] can be described thus: qHTS of pediatric cancer cell lines to identify multiple opportunities for drug repurposing: Primary screen for BT-12 cells (AID 1347101). Note: nearly all actives have a fitted effect of over 25% in size. A digest of the protocol: (§3)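 Cells (500-1,000/well) rested 5 h, then received compounds for 48 h; metabolically active cells were measured by CellTiter-Glo luminescence. Final concentrations spanned up to 46 µM (MIPE, 11-point) or 0.59 nM-46 µM (NPC, 8-point) in primary screens, 11-point in follow-ups.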

The nature of assay [7]: qHTS of pediatric cancer cell lines to identify multiple opportunities for drug repurposing: Primary screen for Rh18 cells (AID 1347102). Note: nearly all actives have a fitted effect of over 65% in size. Summed up: as §2
Assay [8] in a line: qHTS of pediatric cancer cell lines to identify multiple opportunities for drug repurposing: Primary screen for OHS-50 cells (AID 1347103). Note: nearly all actives have a fitted effect of over 40% in size. Summed up:
as §3

Assay [9] can be described thus: qHTS of pediatric cancer cell lines to identify multiple opportunities for drug repurposing: Primary screen for RD cells (AID 1347104). Note: nearly all actives have a fitted effect of over 55% in size. A digest of the protocol: as §1
Assay [10] is described as follows: qHTS of pediatric cancer cell lines to identify multiple opportunities for drug repurposing: Primary screen for MG 63 (6-TG R) cells (AID 1347105). Note: nearly all actives have a fitted effect of over 50% in size. Summed up:
as §1

Assay [11] is described as follows: qHTS of pediatric cancer cell lines to identify multiple opportunities for drug repurposing: Primary screen for control Hh wild type fibroblast cells (AID 1347106).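 Note: series mostly up to about 46 µM; a drop in luminescence marks cytotoxicity and a rise apparent proliferation; nearly all actives have a fitted effect of over 55% in size.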 Summed up:
as §2

Assay [12] is described as follows: qHTS of pediatric cancer cell lines to identify multiple opportunities for drug repurposing: Primary screen for Rh30 cells (AID 1347107). Note: series mostly up to about 46 µM; nearly all actives have a fitted effect of over 75% in size. Summed up: as §2
Assay [13] is described as follows: qHTS of pediatric cancer cell lines to identify multiple opportunities for drug repurposing: Primary screen for Rh41 cells (AID 1347108).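 Note: series mostly up to about 46 µM; luminescence drop marks cytotoxic hits; nearly all actives have a fitted effect of over 70% in size.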 A digest of the protocol:
as §1

Assay [14] concerns the target N-terminal Xaa-Pro-Lys N-methyltransferase 1 (Homo sapiens) (UniProt Q9BV86). The experiment in a line: qHTS Assay for Inhibitors of N-terminal methyltransferase 1 (NTMT1): LOPAC validation of the NTMT1 SAHH-coupled ThioGlo3 Assay (AID 1347143).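 Note: SAH from peptide methylation measured as thiol fluorescence via SAHH coupling and ThioGlo3; potency is the fitted concentration of half-maximal effect; nearly all actives have a fitted effect of over 70% in size.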 The note with it: recombinant NTMT1, SAHH-coupled ThioGlo3 fluorescence. A digest of the protocol:
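Recombinant human NTMT1 (125nM) was pre-incubated 1 min at room temperature with compounds over a concentration range, then a mix of 100uM SAM, 10uM SAHH and 15uM ThioGlo3 (concentrations in added reagent) was added. ThioGlo3 fluorescence (ex 340/em 450nm) after 30 min was normalized to the initial reading.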

Assay [15] has as its system Zika virus NS2B-NS3 protease (unlinked). The experiment in a line: Optimization of GU AMC qHTS for Zika virus inhibitors: Unlinked NS2B-NS3 protease assay (AID 1347151). Note: potency is the fitted concentration of half-maximal effect; nearly all actives have a fitted effect of over 80% in size. A digest of the protocol: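 Noncovalent NS2B hydrophilic domain–NS3 protease complex (25 nM final) in 10 mM Tris-HCl pH 8.0, 0.01% Tween 20; AMC substrate, room temperature 15 min (~20% conversion); fluorescence change normalized, 4-parameter Hill fit.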

A short description of assay [16]: Confirmatory screen GU Rhodamine qHTS for Zika virus inhibitors qHTS (AID 1347157). Note: nearly all actives have a fitted effect of over 70% in size. Summed up: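 Compounds, tested up to 114 microM, were incubated for 15 minutes with 25 nM unlinked NS2B-NS3 protease at pH 8.0. Cleavage of 1.5 microM Rhodamine110 substrate was then followed by fluorescence for 15 minutes.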

Results filed as inconclusive are left out. Values without a mark were called inactive. The source made the active and inactive calls. Calls come from the whole dose curve; as a rule, active = well fitted curve in the direction sought with a large enough effect; inconclusive = small, poorly fitted or top-dose-only effect, or another doubt; inactive = no such curve, though single readings can be large; an effect the other way counts as inactive or inconclusive.

Sequence of Furin (Homo sapiens) (P09958 whole entry, looked up): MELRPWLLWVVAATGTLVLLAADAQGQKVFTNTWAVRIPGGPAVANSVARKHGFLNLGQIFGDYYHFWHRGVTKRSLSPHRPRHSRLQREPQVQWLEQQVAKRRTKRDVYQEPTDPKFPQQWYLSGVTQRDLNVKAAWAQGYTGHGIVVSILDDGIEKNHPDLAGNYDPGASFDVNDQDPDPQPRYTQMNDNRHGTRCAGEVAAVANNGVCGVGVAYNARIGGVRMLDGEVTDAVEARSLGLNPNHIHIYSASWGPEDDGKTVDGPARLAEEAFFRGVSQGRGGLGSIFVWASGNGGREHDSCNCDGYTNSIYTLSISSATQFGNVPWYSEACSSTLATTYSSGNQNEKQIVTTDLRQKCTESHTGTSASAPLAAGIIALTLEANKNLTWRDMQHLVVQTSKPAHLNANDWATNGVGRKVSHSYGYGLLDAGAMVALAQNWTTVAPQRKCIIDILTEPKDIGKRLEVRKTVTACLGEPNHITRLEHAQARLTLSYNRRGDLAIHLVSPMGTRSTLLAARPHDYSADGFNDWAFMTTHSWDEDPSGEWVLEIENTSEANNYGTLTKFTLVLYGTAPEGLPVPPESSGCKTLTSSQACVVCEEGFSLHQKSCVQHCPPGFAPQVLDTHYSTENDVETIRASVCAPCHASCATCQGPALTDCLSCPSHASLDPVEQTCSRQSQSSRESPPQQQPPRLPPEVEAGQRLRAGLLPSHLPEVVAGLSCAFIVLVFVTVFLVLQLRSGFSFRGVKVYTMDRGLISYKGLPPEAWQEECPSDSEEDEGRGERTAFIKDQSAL
Sequence of N-terminal Xaa-Pro-Lys N-methyltransferase 1 (Homo sapiens) (Q9BV86 whole entry, looked up): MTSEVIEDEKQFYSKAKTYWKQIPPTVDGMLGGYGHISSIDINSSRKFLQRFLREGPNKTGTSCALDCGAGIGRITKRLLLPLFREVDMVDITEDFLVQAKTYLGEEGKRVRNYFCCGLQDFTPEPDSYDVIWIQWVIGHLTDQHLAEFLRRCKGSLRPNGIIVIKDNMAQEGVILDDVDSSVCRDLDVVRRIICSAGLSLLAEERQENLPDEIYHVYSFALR

In the case of `NC[C@H]1O[C@H](O[C@H]2[C@H](O)[C@@H](O[C@H]3O[C@H](CO)[C@@H](O)[C@H](N)[C@H]3O)[C@H](N)C[C@@H]2N)[C@H](N)C[C@@H]1O`, the outcome in assay [1] was inactive.

As for `O=C(O)[C@@H]1C[C@H](CP(=O)(O)O)CCN1`, in assay [1], the outcome was inactive.

For `C/C(=C\C(=O)OCCCCCCCCC(=O)O)C[C@@H]1OC[C@H](C[C@@H]2O[C@H]2[C@@H](C)[C@H](C)O)[C@@H](O)[C@H]1O`, the Potency result in assay [2] is “inactive”.

With `COc1ccc(C[C@H](C)NC[C@@H](O)c2ccc(O)c(NC=O)c2)cc1`, in [1], the result was inactive. In assay [2], the Potency entry is “inactive”.

In the case of `N[C@@H](Cc1cc(I)c(Oc2ccc(O)c(I)c2)c(I)c1)C(=O)O`, the compound was called inactive in the assay with Furin (Homo sapiens). For the same compound, the Potency entry in assay [3] was “inactive”.

For the compound `CNC(=O)[C@H](Cc1c[nH]c2ccccc12)NC(=O)[C@@H](CC(=O)NO)CC(C)C`, the outcome in assay [1] was inactive.

For the compound `O=C(O)CCC(=O)c1ccc(-c2ccccc2)cc1`, the outcome in assay [4], in assay [5], in assay [6], in assay [7], in [8] and in assay [9] was inactive. For the same compound, the compound was classed as inactive in [10], in assay [11], in [12], in assay [13] and in [1].

Turning to `Oc1ccc(/C=C/c2cc(O)cc(O)c2)cc1`, the compound was called inactive in assay [4], in [5], in assay [6], in [7], in assay [8] and in assay [9]. The call in assay [11], in assay [12] and in [13] was inactive. For the same compound, the Potency is 50.1 µM (active) in [14] and 26.7 µM (active) in [15].

With `CC(C)(C)CC(C)(C)c1cc(Cc2cc(C(C)(C)CC(C)(C)C)cc(-n3nc4ccccc4n3)c2O)c(O)c(-n2nc3ccccc3n2)c1`, the outcome in the assay with Furin (Homo sapiens) was inactive. In addition, the Potency result in assay [16] and in assay [3] was “inactive” throughout.

For `C[C@@](Cc1ccc(O)c(O)c1)(NN)C(=O)O`, the call in [1] was inactive.

`Nc1ccc(N=Nc2ccccc2)c(N)n1`: the result in assay [4], in [5], in assay [6], in assay [7], in assay [9] and in assay [10] was inactive. Moreover, the result in assay [11], in assay [12], in assay [13] and in [1] was inactive.
